As a reminder, the inhibition is the drop in the measured response relative to a control, in per cent.

Molecules are shown by their SMILES. Active and inactive are the calls of the source. How the calls were made is not given here.

Chain of Pantothenate synthetase (Mycobacterium tuberculosis (strain ATCC 25618 / H37Rv)) (P9WIL5 whole entry, looked up): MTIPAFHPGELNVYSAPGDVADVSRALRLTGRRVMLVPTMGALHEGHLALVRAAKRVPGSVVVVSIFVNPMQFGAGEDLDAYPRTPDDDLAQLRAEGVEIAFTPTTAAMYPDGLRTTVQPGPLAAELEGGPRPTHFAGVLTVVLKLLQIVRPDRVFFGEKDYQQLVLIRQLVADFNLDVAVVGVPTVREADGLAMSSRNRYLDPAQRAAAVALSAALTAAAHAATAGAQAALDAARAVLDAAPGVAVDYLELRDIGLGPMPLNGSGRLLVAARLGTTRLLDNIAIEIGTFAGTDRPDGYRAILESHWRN

This assay addresses Pantothenate synthetase (Mycobacterium tuberculosis (strain ATCC 25618 / H37Rv)) (UniProt P9WIL5). Put plainly: Coupled enzyme confirmation of inhibitors against recombinant Mtb PanC (AID 375).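 Further: 0% = full reaction with vehicle and 100% = no enzyme background.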 The conditions noted are these: coupled enzyme assay; at 10 µM, active compounds read high.
Take `CCOC(=O)C1C(=O)OC(C)(C)C1C(C)C(=O)c1ccc(OC)cc1` (stereo not given): the inhibition is 0% (inactive). The figure for `CCOC(=O)c1cccnc1SCC(=O)NC(C)CC` (stereo not given) is 0% (inactive); for `Cc1nn(-c2ccc(F)cc2)c2sc(C(=O)O)cc12` it is 0% (inactive); for `S=c1[nH]nc(-c2cccc(Br)c2)o1` it is 10% (inactive). Under `CCc1cc2c(NCCC(=O)O)nc(C)nc2s1` stands 1% (inactive); under `CCCC1C(C#N)=C(N)Oc2n[nH]c(C(C)(C)C)c21` (stereo not given), 0% (inactive). `CCOC(=O)Cc1c(C)c2c(O)cc(O)cc2oc1=O`: the inhibition is 8% (inactive).

Consider `CCCCCOC(=O)C1=C(C)N(C)C(=O)NC1c1cc(Br)c(O)c(OC)c1` (stereo not given), for which the inhibition is 0% (inactive). Under `CCOC(=O)N1CCN(C(=O)c2ccc3c(=O)n(Cc4ccc(OC)cc4)c(=S)[nH]c3c2)CC1` stands 4% (inactive).

`CC(C[N+](C)(C)C)OC(N)=O` (stereo not given): the inhibition was 0% (inactive). Under `Cc1ccc(O)c(NC(=O)COc2cc(C)ccc2C)c1` stands 0% (inactive).

In the case of `CCOc1ccc(-c2c(C#N)c(N)nc3c2c(=O)n(C)c(=O)n3C)cc1OC`, the inhibition is 6% (inactive). For `CCc1nnc(NC(=O)c2cccc(C(=O)Nc3nnc(CC)s3)n2)s1`, the inhibition was 0% (inactive). On to `Cc1c(C(=O)OC(C)C)[nH]c2c1C(=O)CCC2`, for which the inhibition was 0% (inactive). The figure for `O=S(=O)(Nc1cccnc1)c1ccc2c(c1)OCCO2` is 1% (inactive); for `O=C1CCCc2c1nn(-c1ccccc1)[n+]2[O-]` it is 0% (inactive); for `O=C1NC2c3ccccc3C(=O)N2c2c1cnn2-c1ccccc1` (stereo not given) it is 1% (inactive). With `CCCc1nnc2n1N=C(c1ccc(-c3cc(Cl)ccc3Cl)o1)CS2`, the inhibition is 0% (inactive). The figure for `NC(=O)C1(N2CCCCC2)CCN(CC(=O)Nc2cc(Cl)ccc2Cl)CC1` is 3% (inactive); for `CCCCn1c(SCC(=O)Nc2cc(C)on2)nnc1-c1cccnc1` it is 0% (inactive); for `CCOC(=O)c1[nH]c2ccccc2c1NC(=O)C(CC)CC` it is 8% (inactive). Under `Cc1cnc(C(=O)OCC(=O)Nc2ccc(Oc3ccccc3)cc2)cn1` stands 0% (inactive); under `CCOC(=O)N1CCN(CC(=O)Nc2c(C(=O)OC)[nH]c3cccc(Cl)c23)CC1`, 0% (inactive). Under `CN(CC(=O)Nc1sccc1C#N)C1CCCCC1` stands 0% (inactive). Take `CCCCCOC(=O)CSc1nnc(-c2cc(OC)c(OC)c(OC)c2)o1`: the inhibition was 4% (inactive). The figure for `Cc1cc(C)cc(NC(=O)CSc2nnc(Cc3cccn3C)n2-c2ccc(F)cc2)c1` is 6% (inactive); for `CC(=O)SCCC(=O)Nc1ccccc1` it is 0% (inactive); for `Clc1ccc(Cn2ncc3c(NCc4cccnc4)ncnc32)cc1` it is 0% (inactive). As for `O=C(NCc1ccco1)c1cccc(-c2nnc(-c3ccccc3)o2)c1`, the inhibition was 0% (inactive). The figure for `COc1ccc(-c2cnc(SCC(=O)Nc3ccc4c(c3)OCO4)n2Cc2ccco2)cc1` is 0% (inactive).

For `CCCC(=O)Nc1ncnc2c1ncn2[C@@H]1O[C@@H]2COP(=O)(O)O[C@H]2[C@H]1OC(=O)CCC`, the inhibition is 0% (inactive). Under `CCOC(=O)C(NC(=O)CC)(Nc1ccc(S(=O)(=O)Nc2onc(C)c2C)cc1)C(F)(F)F` (stereo not given) stands 0% (inactive); under `Cc1ccc(C)c(N2CCN(C(=O)c3ccc(CS(=O)(=O)c4ccccc4C)o3)CC2)c1`, 8% (inactive); under `Cn1c(=O)cc(SCC(=O)N2CCOCC2)c2ccc(Cl)cc21`, 0% (inactive). The figure for `COc1ccc(S(=O)(=O)N2CCN(Cc3ccc(Cl)cc3)CC2)cc1` is 0% (inactive). The figure for `CN(C)c1nc(N(C)C)nc(N(C)C)n1` is 2% (inactive); for `COc1ccc(C(=O)NC(=O)CSc2nnc(-c3ccco3)n2-c2ccccc2)cc1` it is 0% (inactive); for `CCOC(=O)c1cc(CC)sc1NC(=O)CCC(=O)O` it is 2% (inactive). For the compound `Nc1ccc(-c2ccc(N)cc2C(F)(F)F)c(C(F)(F)F)c1`, the inhibition is 0% (inactive). Under `CCc1nc(SCC(=O)NCc2ccco2)c2c3c(sc2n1)CCCC3` stands 4% (inactive).
